HEK293 tox – kills HEK 293 cells. actives 6.6% (n = 94,000). Potency, µM (doses to about 115 µM), for the others: at the top dose activity change, negative = cytotoxicity, most hits filed as inhibitors. HEK 293 viability, ATP luminescence (CellTiter-Glo), 48-72 h; also: nearly all actives have a fitted effect of over 60% in size
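Cells seeded first (HEK 293, 250 cells/well), then compound added by pintool. Incubation ran 48 or 72 hr at 37 degree Celsius. CellTiter-Glo was added and luminescence imaged after 10 min at room temperature.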
FLuc inh – inhibitors of firefly (Photinus pyralis) luciferase; P08659; purified P. pyralis luciferase, luminescence, biochemical; Potency, µM (top dose mostly 115 µM), hits mostly inhibitors; actives 2.5% (n = 76,000); AID 1347043; also: nearly all actives have a fitted effect of over 65% in size
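Luminescence read by CCD imaging after purified firefly luciferase (10nM final) was added to substrate buffer holding 10uM D-luciferin and 10uM ATP, pH 7.5, pre-dosed with compound.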
NIH3T3 tox – NIH 3T3 cell cytotoxicity; Potency, µM (top dose mostly 96.7 µM), for the others: at the highest dose activity change, negative = cytotoxicity, usual class: inhibitors; actives 4.3% (n = 94,000); NIH 3T3 viability, CellTiter-Glo ATP luminescence, 48-72 h; also: nearly all actives have a fitted effect of over 55% in size
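ATP-dependent luminescence (CellTiter-Glo) served as the viability signal for NIH 3T3 cells treated with compound for 48 or 72 hr at 37 °C.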
NPR1 antag – antagonists of human natriuretic peptide receptor Npr1; actives 1.6% (n = 76,000); Potency, µM (top dose mostly 46.3 µM), without a hit: at the top dose activity change, negative = inhibition, actives largely listed as inhibitors; AID 1347048; HEK293 hNpr1 GloSensor cGMP, ANP-stimulated luminescence; P16066; calls by dose curve; also: nearly all actives have a fitted effect of over 60% in size
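Compound pre-incubated 30 min at room temperature on GloSensor-loaded HEK293 cells stably carrying hNpr1 and the pGS-40F cGMP biosensor. Stimulation uses hNppA at 0.1 nM final; luminescence is taken at baseline and 20 min post-agonist.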
Starred values were filed as active, the others as inactive; i = inactive; ? = inconclusive; . = not tested or not shown; [ ] = remark or other dose. The list is not random: actives were taken first. Their share in the collection is about 11%. Unless noted, calls follow the shape of the dose curve; as a rule, active = well fitted curve in the direction sought with a large enough effect; inconclusive = small, poorly fitted or top-dose-only effect, or another doubt; inactive = no such curve, though single readings can be large; an effect the other way counts as inactive or inconclusive. % is scaled to controls: 0 for no effect and ±100 for the full control effect; potency is read from the fitted curve at half-maximal effect.

SMILES | HEK293 tox | FLuc inh | NIH3T3 tox | NPR1 antag
OC1(c2csc(CN3CCOCC3)n2)CCN(Cc2ccccc2C(F)(F)F)CC1 | -15.1% | i | -11.8% | 0.4%
CC(C)NC(=O)c1cc(-c2cccc(C(F)(F)F)c2)c2cccn2n1 | 35.5µM* | . | ? | .
COc1ccccc1Nc1ccnc(N2CCCC(C(=O)NC3CCOCC3)C2)n1 (centres undefined) | -25.2% | . | -27.6% | .
CC(C)CCNC(=O)c1c(OCC2CC2)cc(=O)n2c1CCCCC2 | ? | i | 35.5µM* | -0.8%
CCn1cc(-c2ccc(Cl)cc2)cc1C(=O)N1CCN(C(C)C)CC1 | ? | i | 39.8µM* | -8.9%
O=C1NC(=NC2CCCC2)C2(CCCN(Cc3ccsc3)C2)N1c1cccnc1 (centres undefined) | 2.6% | . | 28.2µM* | .
Clc1cccc(Nc2cnc3ccc(N4CCOCC4)nn23)c1 | ? | i | ? | ?
CN1CCN(C(=O)c2cn3cc(-c4ccc(C(F)(F)F)cc4)sc3n2)CC1 | 3.0% | . | ? | .
CC(=O)Nc1ccc(C(=O)N2CCC3(CC2)N=C(c2ccc(C)cc2)NO3)cc1 | ? | i | -9.6% | -8.5%
COCc1cc(C[C@@H]2C[C@H](NS(C)(=O)=O)C2(C)C)no1 | 2.6%[172 µM] | i | 4.6%[138 µM] | 4.4%[70.6 µM]
COc1ccccc1N1CCN(C(=O)C[C@@H]2C[C@@H](C(C)C)[C@H](CC#N)C=C2C)CC1 | 35.5µM* | i | ? | -18.5%[70.6 µM]
CC(C)CNC(=O)c1cc(-c2ccsc2)nc2c1cnn2C | 70.8µM* | . | ? | .
Cc1ccc2c(n1)N(C)[C@H](CO)CCN(Cc1ccc(C(C)C)cc1)C2 | 63.1µM* | i | ? | -16.0%[70.6 µM]
COc1ccccc1CN(Cc1ccccc1OC)C[C@@H]1C=C(C)[C@H](Cc2nc3c(C)cccc3[nH]2)C[C@H]1C(C)C | 15.8µM* | i | 31.6µM* | ?
CC1CCCN(c2ncnc3c2CN(c2cccnc2)C(=O)CN3C)C1 (centres undefined) | -23.7% | i | -16.7% | 9.2%
Cc1ccc(Cn2c(C3CCN(C(=O)c4cccc(C(F)(F)F)c4)CC3)n[nH]c2=O)cc1 | ? | i | ? | 0.0%
O=C(C1Cn2cccc2C(=O)N1Cc1ccccc1)N1CCN(c2ncccn2)CC1 (centres undefined) | 4.4% | i | -27.1% | -16.4%
OCc1cccc(-c2ccc3ncc(Nc4cccc(F)c4)n3n2)c1 | 56.2µM* | i | 28.2µM* | -24.3%[70.6 µM]
COc1ccc2cc(C(=O)N3CCC(Cc4ccc(C(=O)NC5CC5)cc4)CC3)[nH]c2c1 | 35.5µM* | i | 28.2µM* | ?
CN1c2cc(C(=O)Nc3ccc(C#N)cc3)ccc2C(=O)N2CCCCC21 (centres undefined) | ? | i | 35.5µM* | -4.6%
O=C1NCC(=O)N2CC3(CCN(S(=O)(=O)c4ccccc4)CC3)CC12 (centres undefined) | -2.7% | . | -3.7% | .
CCc1ccc(CNC(=O)c2ccc3c(c2)N(CC)C2CCCCN2C3=O)cc1 (centres undefined) | ? | i | ? | 0.0%
Cc1nn(-c2ccccc2)c2c1C(C(C)C)N(C1CCCN(C(=O)Cc3ccccn3)C1)C2=O (centres undefined) | ? | . | -29.8% | .
O=C(NCC1CCN(c2cc(-c3ccccc3)[nH]n2)CC1)c1n[nH]c2c1CCCC2 | ? | ? | 31.6µM* | ?
Cc1cccc(-c2noc([C@@H]3Cc4nc[nH]c4CN3C(=O)Nc3cccc(F)c3)n2)c1 | 70.8µM* | 63.1µM* | 35.5µM* | ?
SMILES | HEK293 tox | FLuc inh | NIH3T3 tox | NPR1 antag
Fc1ccccc1-c1noc(NCCc2ccc(Cl)cc2)n1 | ? | ? | ? | -8.7%
Cc1ccc(-c2cc3c(ccn3C)c(C(=O)NCCc3cnc[nH]3)n2)cn1 | ? | i | 28.2µM* | 4.7%[70.6 µM]
CSc1ccc(C(=O)N2CC(=O)N(CC3CC3)CC(C)(C)C2)cc1 | -6.9% | . | ? | .
O=C1NCc2ccccc2CC12CCCN2Cc1ccc(F)cc1F (centres undefined) | -26.9% | . | ? | .
O=C1CCCCCN1C1CCN(Cc2ccccc2C(F)(F)F)CC1 | 79.4µM* | i | ? | -7.2%[70.6 µM]
O=C(NCc1cccc(F)c1)C1CCCN1C(=O)c1cccc(-c2cccnc2)c1 (centres undefined) | ? | . | -26.2% | .
COCC(C)Nc1nccc(C2(c3ccccc3Cl)CCNCC2)n1 (centres undefined) | -21.2% | i | -2.1% | -1.0%
O=C(Cc1cccnc1)N1CCN(c2ccc3nnc(C4CC4)n3n2)CC1 | 0.6% | . | -13.5% | .
COCc1nc(C2CC(N)C2)cc(N(C)Cc2nc3ccccc3c(=O)[nH]2)n1 (centres undefined) | -9.6% | i | ? | -0.9%
Cc1cccc(C(=O)N2CCCCC2c2nc(C3CC3)n[nH]2)c1 (centres undefined) | -2.5% | . | -23.3% | .
COCCN1CCCC1c1nc(C2CN(S(=O)(=O)c3cccc(OC)c3)C2)no1 (centres undefined) | -27.1% | . | -20.3% | .
COc1cccc(N2C(=O)NC(=NC3CCCCC3)C23CCN(Cc2ccc(N(C)C)cc2)CC3)c1 | -23.9% | . | -9.6% | .
COc1ccc(-c2noc([C@@H]3CCCN3C(=O)c3cc(C)cc(C)c3)n2)cc1OC | 31.6µM* | i | ? | -1.4%
COCCN1C(=O)CS(=O)C12CCN(C(=O)c1cccc3[nH]ccc13)CC2 (centres undefined) | ? | i | 0.8% | -6.0%
O=C(c1nc(-c2ccc(Cl)cc2Cl)c2ccccn12)N1CCOCC1 | ? | . | -29.4% | .
COc1ccc(-c2cccc(C(=O)N3CCN([S+](=O)([O-])c4ccccc4)CC3)c2)nn1 | ? | . | -16.5% | .
O=C(NC1CCN(c2cc(-c3ccccc3)[nH]n2)CC1)c1ccsc1 | 79.4µM* | ? | -5.6% | -19.3%
COc1ccc(NC(=O)Cc2c[nH]c3ncc(-c4ccccc4)cc23)cc1OC | 89.1µM* | i | ? | ?
COc1ccc(CC(=O)NC2CCN(Cc3cccc(-c4cccs4)c3)CC2)cc1 | -30.8% | . | -32.1% | .
CC(C)C[C@@H]1N[C@H](C(=O)NCC2CC2)Cc2cn(Cc3cccnc3)c3cccc1c23 | ? | i | ? | -28.4%[70.6 µM]
CCC(=O)N1CCN(c2nc3c(s2)CC(C(=O)Nc2ccc(C(C)C)cc2)CC3)CC1 (centres undefined) | 35.5µM* | i | ? | ?
O=C(C[C@@H]1CCNC[C@@H]1Cc1cc(-c2ccc(F)cc2)on1)NCc1cccnc1 | -2.2%[172 µM] | i | 2.2%[138 µM] | -2.2%[70.6 µM]
O=C1NCc2ccccc2CC12CCN(Cc1cccc(C(F)(F)F)c1)C2 (centres undefined) | 39.8µM* | . | ? | .
CN(Cc1ccc(N2CCOCC2)cc1)C(=O)CCC[C@H]1NC[C@@H]2C[C@H]1CN(Cc1ccccc1)C2 | ? | i | -25.2% | -10.3%
CC(C)c1ccc(S(=O)(=O)N2CCCC2Cc2noc(Cc3ccccc3)n2)cc1 (centres undefined) | 25.1µM* | . | ? | .

Screens from PubChem.
